Assay results: PubChem BioAssay
Values joined by “and” are separate entries in the source; they are usually repeats but may differ in a detail not shown here. Identical values can stand only once. Active and inactive are the calls of the source.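 How the source made its calls, unless noted: active means inhibition at or above 50% relative to wild type and mutant plate controls; inactive means inhibition below 50%.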

What was measured:
[1] = inhibitors of TNFa-induced NFkB p65 translocation, primary screen, imaging, HUVEC, MLSMR starter and 10KST1 sets (AID 438;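 active means inhibition above 20% together with a positive visual image hit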;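 further: compound added about 3h40 before a 20 min TNFalpha stimulation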;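 on inhibition: signal is the nuclear over cytoplasmic p65 intensity ratio per well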); conditions: HUVEC TNFa-induced p65 nuclear translocation; cell count: measured here: nuclei count (cytotoxicity indicator), at 2.08 µM; inhibition: at 2 µM, stronger effect = higher value, 0% TNFa-plus-vehicle, 100% no-TNFa wells
[2] = reduction of polyQ htt aggregates in cells – imaging, exon1htt(103Q)mCFP cells, high-content imaging, primary screen (AID 483;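 active means visual image review flags a hit and inhibition of aggregation exceeds 20%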;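 further: compound exposure lasted 3 days before fixation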;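 on nuclei count: percent of the per-plate median nuclei count of sample wells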); conditions: exon1htt(103Q)mCFP cell line, aggregate imaging, at 2 µM; inhibition of aggregation: stronger effect = higher value; nuclei count: measured here: cell count, toxicity
[3] = endothelial E-selectin expression blockers – imaging, HUVEC, immunofluorescence, MLSMR starter and 10KST1 sets, primary screen (AID 487;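 active means visually confirmed hit in the image check and inhibition above 20%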;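 on inhibition: signal is fraction of cell area covered by stained E-selectin grains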;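 on nuclei count: 100% = median nuclei count of all wells on the same plate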); conditions: HUVEC TNFalpha-induced E-selectin immunofluorescence imaging, at 2 µM; inhibition: stronger effect = higher value; nuclei count: measured here: cell number, toxicity
[4] = Primary imaging screen for DUSP6 inhibitors that restore phospho-Erk in transfected HeLa cells, chemical complementation (AID 609;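 active means compounds giving at least 50% inhibition in the cell-based MKP-3 phosphatase rescue imaging test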;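 on inhibition: phospho-Erk level distribution per well compared with pooled transfected vehicle control wells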); conditions: HeLa MKP-3 transfected, phospho-Erk imaging KS statistic, at 10 µM, cells stimulated with TPA for 15 min
[5] = biological target: Dual specificity protein phosphatase 6 (Homo sapiens) (UniProt Q16828); assay: as above; conditions: HeLa MKP-3 transfected, phospho-Erk imaging KS statistic; at 10 µM; stronger effect = higher value; cells stimulated with TPA for 15 min
Chain of Dual specificity protein phosphatase 6 (Homo sapiens) (Q16828 whole entry, looked up): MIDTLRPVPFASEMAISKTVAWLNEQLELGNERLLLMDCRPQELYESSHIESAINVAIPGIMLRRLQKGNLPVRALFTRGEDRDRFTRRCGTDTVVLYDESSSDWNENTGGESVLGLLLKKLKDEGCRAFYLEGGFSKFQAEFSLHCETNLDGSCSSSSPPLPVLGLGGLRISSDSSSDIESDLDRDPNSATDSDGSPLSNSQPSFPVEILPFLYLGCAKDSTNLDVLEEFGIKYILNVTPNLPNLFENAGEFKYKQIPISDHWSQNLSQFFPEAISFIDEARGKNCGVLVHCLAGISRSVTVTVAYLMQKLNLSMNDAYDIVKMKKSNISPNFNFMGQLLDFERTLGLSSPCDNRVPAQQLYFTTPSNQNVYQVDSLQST

[6] = biological target: Voltage-gated potassium channel subunit beta-2 (Rattus norvegicus) (UniProt P62483); assay: inhibitors of rat Kvbeta2 reductase activity – biochemical, NADPH fluorescence, primary screen (AID 622;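 active means fluorescence slope higher than the sample average by over 3 SD, cut at about -0.22 in these data, passing the limit was not always enough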;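 further: slope of raw intensity against log time taken from 70 to 1610 s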); conditions: recombinant KvBeta, 4-cyanobenzaldehyde reduction, at 10 µM, stronger effect = higher value
Chain of Voltage-gated potassium channel subunit beta-2 (Rattus norvegicus) (P62483 whole entry, looked up): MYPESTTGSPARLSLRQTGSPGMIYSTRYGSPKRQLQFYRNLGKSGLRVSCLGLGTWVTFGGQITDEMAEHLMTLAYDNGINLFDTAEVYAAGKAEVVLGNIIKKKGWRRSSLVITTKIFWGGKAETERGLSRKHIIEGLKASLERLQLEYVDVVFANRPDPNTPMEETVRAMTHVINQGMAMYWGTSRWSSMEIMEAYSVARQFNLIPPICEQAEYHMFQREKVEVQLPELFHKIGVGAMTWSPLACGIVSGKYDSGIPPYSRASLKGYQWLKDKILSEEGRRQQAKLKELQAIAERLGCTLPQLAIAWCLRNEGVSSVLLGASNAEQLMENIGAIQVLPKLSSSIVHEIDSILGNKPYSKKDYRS

[7] = biological target: Voltage-gated potassium channel subunit beta-2 (Rattus norvegicus) (UniProt P62483); assay: enhancers of rat Kvbeta2 NADPH turnover – biochemical, NADPH fluorescence, primary screen (AID 623;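 active means NADPH fluorescence slope more negative than the mean of all samples by about 3 SD, 99.7% confidence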;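 further: fluorescence intensity change per second fitted from 20 to 320 s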); conditions: Recombinant KvBeta, NADPH fluorescence decrease slope, 10 min; at 10 µM; stronger effect = lower value
[8] = biological target: Alpha-2C adrenergic receptor (Homo sapiens) (UniProt P18825); assay: compounds altering alpha2C-coupled GIRK flux – cell-based, HEK293 alpha2C/GIRK1/2, thallium flux, primary screen (AID 624;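 active means fluorescence slope after compound addition differing from the mean of all screened samples at 99.7% confidence, in either direction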;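 further: slope of fluorescence ratio to pre-addition baseline per second over 15 to 24 s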); conditions: thallium flux BTC fluorescence, at 10 µM, actives lie on both sides
Chain of Alpha-2C adrenergic receptor (Homo sapiens) (P18825 whole entry, looked up): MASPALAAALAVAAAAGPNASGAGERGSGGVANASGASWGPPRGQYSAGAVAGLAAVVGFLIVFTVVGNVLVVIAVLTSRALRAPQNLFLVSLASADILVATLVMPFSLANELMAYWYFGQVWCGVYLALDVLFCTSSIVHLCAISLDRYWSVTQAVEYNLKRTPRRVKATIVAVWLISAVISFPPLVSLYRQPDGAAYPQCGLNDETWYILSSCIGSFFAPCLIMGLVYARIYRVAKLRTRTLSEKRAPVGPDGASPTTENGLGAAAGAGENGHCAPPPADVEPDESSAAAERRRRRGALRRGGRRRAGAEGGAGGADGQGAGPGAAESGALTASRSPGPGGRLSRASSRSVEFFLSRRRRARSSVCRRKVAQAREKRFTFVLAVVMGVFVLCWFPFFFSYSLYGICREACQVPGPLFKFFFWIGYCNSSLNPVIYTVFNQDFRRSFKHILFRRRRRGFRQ

[9] = inhibitors of larval lipid processing in zebrafish, primary screen, whole organism, PED6 fluorescence, gall bladder and intestine (AID 686;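 active means a full or partial loss of lipid-probe fluorescence in the fish gall bladder, intestine or both, judged by eye; inactive means no fluorescence loss, or compound toxic to the fish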;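 further: larvae 5 to 7 days old with five fish per well; signal comes from phospholipase A2 cleavage of quenched PED6 carried via bile; overnight exposure to compound and PED6 before scoring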); conditions: Zebrafish larvae PED6 lipid processing, fluorescence scoring; screened at 20 µM (by protocol)
[10] = loss of swimming-algae plug formation – whole organism, Chlamydomonas reinhardtii, WT vs cilia-less mutant, absorbance, 96-well, primary screen (AID 463189); conditions: Chlamydomonas reinhardtii gravitaxis, OD600 absorbance, 2 days; at 10 µM; stronger effect = higher value;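 further: 0% = wild type cc124 cells in DMSO and 100% = ciliumless bld1 mutant cells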
[11] = blockers of RIG-like receptor reporter activation – cell-based, Sendai virus stimulus, luciferase, 10K MLSCN set, TLR/RLR signaling modifier project, primary screen (AID 602276;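 active means inhibition at or above 50% at 10 µM; inactive means inhibition below 50%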;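 further: firefly luciferase from ISG56 promoter only with Renilla not read in this screen; 0% = Sendai virus plus DMSO and 100% = medium plus DMSO without virus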); conditions: HEK293 RL24 IRF3 luciferase reporter, at 10 µM, stronger effect = higher value
[12] = TLR3 IRF3 reporter activation blockers – cell-based, poly I:C stimulus, luciferase, 10K MLSCN set, primary screen (AID 602277;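 active means inhibition of the reporter signal at or above 50%; inactive means inhibition below 50%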); conditions: HEK293-TLR3 RL24 IRF3 luciferase reporter, at 10 µM, stronger effect = higher value
[13] = measured here: cell density z-score
[14] = measured here: nuclear c-Myc green intensity z-score
[15] = measured here: nuclear pErk red intensity z-score, stronger effect = higher value

## CCCOc1ccc(N2C(=O)C3ON(c4ccccc4)C(c4ccc(O)c(OC)c4)C3C2=O)cc1 (configuration not stated)
[1]
  cell count: 413
  inhibition: -5.2% (inactive)
[2]
  inhibition of aggregation: 2.2% (inactive)
  nuclei count: 110%
[3]
  inhibition: -53.3% (inactive)
  nuclei count: 124%
[4]; [13]
  z-score: 0.885
[4]; [14]
  z-score: -0.229
[4]; [15]
  z-score: -0.338
[5]
  inhibition: 7.42% (inactive)
[6]
  fluorescence slope: -0.41 (inactive)
[7]
  NADPH fluorescence slope: -0.0001 (inactive)
[8]
  slope: 0.00809 (inactive)
[9]
  outcome: inactive
[10]
  inhibition: -8.77% (inactive)
[11]
  inhibition: 16.5% (inactive)
[12]
  inhibition: 16.8% (inactive)

## CCN1CCN(c2cc3c(cc2F)c(=O)c(C(=O)O)cn3C2CC2)CC1
[1]
  cell count: 605
  inhibition: 1.1% (inactive)
[2]
  inhibition of aggregation: 3.3% (inactive)
  nuclei count: 97.3%
[3]
  inhibition: -41.3% (inactive)
  nuclei count: 116%
[4]; [13]
  z-score: 0.332
[4]; [14]
  z-score: 0.418
[4]; [15]
  z-score: 0.882
[5]
  inhibition: -5.24% (inactive)
[6]
  fluorescence slope: -0.498 (inactive)
[7]
  NADPH fluorescence slope: 1.7e-06 (inactive)
[8]
  slope: 0.0049 (inactive)
[9]
  outcome: inactive
[10]
  inhibition: -15.2% (inactive)
[11]
  inhibition: 1.29% (inactive)
[12]
  inhibition: 31.6% (inactive)

## CCC(C)n1ncn(-c2ccc(N3CCN(c4ccc(OCC5COC(Cn6cncn6)(c6ccc(Cl)cc6Cl)O5)cc4)CC3)cc2)c1=O (configuration not stated)
[1]
  cell count: 587
  inhibition: 3.2% (inactive)
[2]
  inhibition of aggregation: -63.7% (inactive)
  nuclei count: 140%
[3]
  inhibition: -162% (inactive)
  nuclei count: 121%
[4]; [13]
  z-score: 0.653
[4]; [14]
  z-score: -0.579
[4]; [15]
  z-score: -0.684
[5]
  inhibition: 1.38% (inactive)
[6]
  fluorescence slope: -0.456 (inactive)
[7]
  NADPH fluorescence slope: -5.2e-05 (inactive)
[8]
  slope: 0.00423 (inactive)
[9]
  outcome: inactive
[10]
  inhibition: 5.29% (inactive)
[11]
  inhibition: 33.8% (inactive)
[12]
  inhibition: 4.61% (inactive)

## CN(C)[C@@H]1C(=O)C(C(N)=O)=C(O)[C@@]2(O)C(=O)C3=C(O)c4c(O)ccc(Cl)c4[C@@H](O)[C@H]3C[C@@H]12
[1]
  cell count: 524
  inhibition: -3% (inactive)
[2]
  inhibition of aggregation: 77.8% (active)
  nuclei count: 96.8%
[3]
  inhibition: -35.1% (inactive)
  nuclei count: 93%
[4]; [13]
  z-score: 0.892
[4]; [14]
  z-score: 0.579
[4]; [15]
  z-score: -1.42
[5]
  inhibition: 9.37% (inactive)
[6]
  fluorescence slope: -0.537 (inactive)
[7]
  NADPH fluorescence slope: -2.5e-05 (inactive)
[8]
  slope: 0.00572 (inactive)
[9]
  outcome: active; no signal in intestine only
[10]
  inhibition: 54.1% (active) and 88% (active)
[11]
  inhibition: 17.1% (inactive)
[12]
  inhibition: 24.2% (inactive)

## CC(=O)OC(C)C[N+](C)(C)C (configuration not stated)
[1]
  cell count: 551
  inhibition: 2.7% (inactive)
[2]
  inhibition of aggregation: -10.4% (inactive)
  nuclei count: 93.2%
[3]
  inhibition: -37.2% (inactive)
  nuclei count: 109%
[4]; [13]
  z-score: -0.162
[4]; [14]
  z-score: 0.661
[4]; [15]
  z-score: -1.46
[5]
  inhibition: 5.42% (inactive)
[6]
  fluorescence slope: -0.469 (inactive)
[7]
  NADPH fluorescence slope: -5.5e-06 (inactive)
[8]
  slope: 0.0149 (active)
[9]
  outcome: inactive
[10]
  inhibition: 4.19% (inactive) and 8.31% (inactive)
[11]
  inhibition: 8.52% (inactive)
[12]
  inhibition: 29.7% (inactive)

## OCCN(CCO)c1nc(N2CCCCC2)c2nc(N(CCO)CCO)nc(N3CCCCC3)c2n1
[1]
  cell count: 547
  inhibition: -6.1% (inactive)
[2]
  inhibition of aggregation: -4% (inactive)
  nuclei count: 110%
[3]
  inhibition: -59.7% (inactive)
  nuclei count: 134%
[4]; [13]
  z-score: 0.412
[4]; [14]
  z-score: 0.0897
[4]; [15]
  z-score: 0.61
[5]
  inhibition: -0.493% (inactive)
[6]
  fluorescence slope: -0.056 (active)
[7]
  NADPH fluorescence slope: -1.2e-07 (inactive)
[8]
  slope: 0 (inactive)
[9]
  outcome: inactive
[10]
  inhibition: 1.16% (inactive) and 19.1% (inactive)
[11]
  inhibition: 10.6% (inactive)
[12]
  inhibition: -14.4% (inactive)
